Activity calls are given as the source filed them. The calls were made as follows: active = hit-call score of the fitted dose curve at least 0.9, where 1 is the maximum; inactive = score below 0.9.
Assay: ATG_AP_2_CIS: Attagene CIS-FACTORIAL HepG2 Assay for human Activator Protein 2 (AP-2) (AID 2282932)
Details: HepG2 AP-2 cis-reporter, Attagene transcription factor profiling; actives raise or lower the signal
Protocol: ATG_CIS is a cell-based, multiplexed-readout assay that uses HepG2, a human liver cell line, with measurements taken at 24 hours after chemical dosing in a 24-well plate.ATG_AP_2_CIS is one of 52 assay component(s) measured or calculated from the ATG_CIS assay. It is designed to make measurements of mRNA induction, a form of inducible reporter, as detected with fluorescence intensity signals by Reverse transcription polymerase chain reaction (RT-PCR) and Capillary electrophoresis technology.Data from the assay component ATG_AP_2_CIS was analyzed into 1 assay endpoint. This assay endpoint, ATG_AP_2_CIS, was analyzed with bidirectional fitting relative to DMSO as the negative control and baseline of activity. Using a type of inducible reporter, measures of mRNA for gain or loss-of-signal activity can be used to understand the reporter gene at the transcription factor-level as they relate to the gene TFAP2A and TFAP2B and TFAP2D. Furthermore, this assay endpoint can be referred to as a primary readout, because this assay has produced multiple assay endpoints where this one serves a reporter gene function. To generalize the intended target to other relatable targets, this assay endpoint is annotated to the dna binding intended target family, where the subfamily is basic helix-turn-helix leucine zipper.
Human liver HepG2 cells are transiently transfected with multiple reporter transcription units (MRTUs) in 6-well plates using FuGene 6 reagent (Roche; 3 ml FuGene/1 mg DNA). The MRTU constructs are regulated by a cis-regulating element (promoter). […] A major difference between the CIS and TRANS system is that in CIS activities of endogenous TFs are measured, whereas the TRANS assay evaluates changes in activities of exogenous, chimeric NR-Gal4 proteins. […] At the end of 24 hour incubation, total RNA was isolated using TriZol reagent (Invitrogen). The isolated RNA is then reverse-transcribed using oligo(dT) primer and Mo-MLV reverse transcriptase (Invitrogen) with DNAse I (Ambion) treatment for 30 min. The one-tenth of the produced cDNA was amplified by PCR using Taq DNA polymerase (Invitrogen) and two reporter sequence-specific primers. The PCR products were fluorescently labeled by primer extension with 6-arboxyfluorescein (6-FAM) 5'-labeled reporter sequence-specific primer (2 min at 95 C, 20 s at 68 C and 10 min at 72 C) and these products were digested with 5U of HpaI (New England Biolabs) for 2h at 37 C. The fragments were purified using Qiaquick PCR columns (Qiagen), analyzed on an ABI 3130xL genetic analyzer (Applied Biosystems) with peak positions identified by using a set of X-rhodamine (ROX)-labeled MapMarker1000 molecular weight standards (BioVentures). The raw capillary electrophoresis data was processed using Attagraph software (Attagene).

SMILES | AC50 | outcome
O=[N+]([O-])c1ccc(O)cc1C(F)(F)F | 26.4 µM (active) | –
c1ccc(Oc2ccccc2)cc1 | – | inactive
O=C(O)CNc1ccccc1 | – | inactive
Cc1ccc(N)c(S(=O)(=O)O)c1 | – | inactive
O=[N+]([O-])c1cccc(Cl)c1 | – | inactive
C[C@H](CCC(=O)NCC(=O)O)[C@H]1CC[C@H]2[C@@H]3[C@H](O)C[C@@H]4C[C@H](O)CC[C@]4(C)[C@H]3C[C@H](O)[C@]12C | – | inactive
C=Cc1ccc(C(C)(C)C)cc1 | – | inactive
Cc1cc(CCC(=O)OCCOCCOCCOC(=O)CCc2cc(C)c(O)c(C(C)(C)C)c2)cc(C(C)(C)C)c1O | – | inactive
C=CCOC(=O)CCCCCC | – | inactive
CC[N+](C)(CC)CC | – | inactive
CCCCCCCCCCCCS(=O)(=O)Cl | – | inactive
CCc1ccc(O)c(OC)c1 | – | inactive
CN(C)CCOC(C)(c1ccccc1)c1ccccn1 (stereo not given) | – | inactive
C=C(C)[C@H]1CC=C(C)C(=O)C1 | – | inactive
CCCCCCC(O)CCCCCCCCCCC(=O)O (stereo not given) | – | inactive
Cc1ncc([N+](=O)[O-])n1CCO | – | inactive
OC[C@H]1O[C@@H](Oc2ccc(O)cc2)[C@H](O)[C@@H](O)[C@@H]1O | – | inactive
Nc1c(Cl)cc(Cl)cc1[N+](=O)[O-] | – | inactive
Nc1ccc(N)c2c1C(=O)c1ccccc1C2=O | – | inactive
CC(C)(C)C1=CC(=O)C(C(C)(C)C)=CC1=O | – | inactive

SMILES | AC50 | outcome
CCC(C)c1cc([N+](=O)[O-])cc([N+](=O)[O-])c1OC(=O)OC(C)C (stereo not given) | 39.7 µM (active) | –
CCCOC(=O)c1c(Cl)c(Cl)c(Cl)c(Cl)c1C(=O)OCCC | – | inactive
N#Cc1ccc(CC(=O)c2cccc(C(F)(F)F)c2)cc1 | – | inactive
CN(C)C(=O)Nc1ccc(Oc2ccc(Cl)cc2)cc1 | – | inactive
C1CCOC1 | – | inactive
[Cl][Au]([Cl])[Cl] | – | inactive
CC(=O)CC(=O)Nc1ccc(C)cc1C | – | inactive
CS(C)=O | – | inactive
CC1(C)O[C@@H]2[C@@H](CO[C@@]3(COS(N)(=O)=O)OC(C)(C)O[C@@H]23)O1 | – | inactive
C=CC(C)(O)CCC=C(C)C (stereo not given) | – | inactive
COC(=O)c1ccc(OC)cc1 | – | inactive
CC(=O)C(C)O (stereo not given) | – | inactive
Cc1c(Cl)cccc1[N+](=O)[O-] | – | inactive
OCCc1ccccc1 | – | inactive
CCCCCCCC/C=C\CCCCCCCC(=O)OCC | – | inactive
C=C(C)C(=O)OCC(CC)(COC(=O)C(=C)C)COC(=O)C(=C)C | – | inactive
CCCC[O][Al]([O]CCCC)[O]CCCC | – | inactive
Cc1ccc(C)o1 | – | inactive
CC1CCC(C(C)C)C(O)C1 (stereo not given) | – | inactive
C=C(C)C(=O)OCCOCCOCCOCCOC(=O)C(=C)C | – | inactive
